Among all 2,100 compounds or so, about 480 (23%) were called active. Roughly 5% stayed inconclusive and do not appear here.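 Rule for the calls: active = fitted curve reaches 40% activation at or below the top valid concentration, in every replicate test; inconclusive = replicate tests disagree on the call; inactive = the rest, including activity in the opposite direction.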 Not all results are given here. Measured potencies and affinities stand elsewhere.
experiment: activators raising PGC1a acetylation in cells, dose response, cell-based, cherry-picked samples, set 6 (AID 720513); conditions: U2OS PGC1a acetylation AlphaLISA, overnight, 0 = neutral, -100 = inhibitor control; series mostly up to 19.5 µM;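 note: cells made to overexpress flag tagged PGC1a plus GCN5 acetyltransferase by viral infection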

outcome, inactive:
C[C@H](CO)N1C[C@H](C)[C@H](CN(C)S(=O)(=O)c2ccc(F)cc2)Oc2ccc(NS(=O)(=O)c3cn(C)cn3)cc2C1=O
O=C(Nc1ccc(C(F)(F)F)cc1)N1C[C@@H]2N[C@H](C1)C2c1ccc(-c2cccc(F)c2)cc1 (some centres undefined)
CCN(CC)C(=O)c1ccc(O)c(OC)c1
CC(C)NC(=O)Nc1ccc2c(c1)C(=O)N([C@@H](C)CO)C[C@@H](C)[C@H](CN(C)C(=O)NC(C)C)OCCCC[C@@H](C)O2
CCCN(C)C[C@H]1OCCCC[C@@H](C)Oc2ccc(NS(=O)(=O)c3ccc(Cl)cc3)cc2C(=O)N([C@@H](C)CO)C[C@H]1C
C[C@@H]1CN([C@@H](C)CO)C(=O)c2cc(N(C)C)ccc2O[C@@H](C)CCCCO[C@H]1CN(C)C(=O)c1ccncc1
CC(C)NC(=O)Nc1ccc2c(c1)C(=O)N([C@H](C)CO)C[C@@H](C)[C@H](CN(C)S(=O)(=O)c1ccccc1)OCCCC[C@@H](C)O2
CC(C)NC(=O)Nc1ccc2c(c1)C(=O)N([C@@H](C)CO)C[C@@H](C)[C@H](CN(C)S(=O)(=O)c1ccccc1)OCCCC[C@@H](C)O2
COc1ccc(NC(=O)N(C)C[C@@H]2OCCCC[C@@H](C)Oc3ccc(NC(=O)Cc4ccccc4)cc3C(=O)N([C@H](C)CO)C[C@@H]2C)cc1
C[C@@H]1CCCCO[C@@H](CN(C)C)[C@@H](C)CN([C@H](C)CO)C(=O)c2cc(NS(=O)(=O)c3ccc(Cl)cc3)ccc2O1
C[C@@H]1CCCCO[C@H](CN(C)C(=O)Cc2ccccc2)[C@H](C)CN([C@@H](C)CO)C(=O)c2cc(N(C)C)ccc2O1
O=C1CC2CS(=O)(=O)CC2N1c1ccc(Cl)cc1Cl (centres undefined)
NS(=O)(=O)c1ccc(CCNC2CC(=O)N(Cc3ccccc3)C2=O)cc1 (centres undefined)
O=C1CCN(S(=O)(=O)c2ccc(Cl)cc2)N1
Cc1cc(C)n(CCc2nc3c4ccccc4n(CC#N)c(=O)n3n2)n1
Cc1ccc(C(=O)Cn2c(C(=O)OCCO)cc3ccccc32)cc1
COc1cc(C(=O)O)ccc1Cl
Cc1ccc(Cn2ncc(Cl)c(Cl)c2=O)cc1
Cc1noc(C)c1S(=O)(=O)Nc1ccc2c(c1)C(=O)N([C@@H](C)CO)C[C@@H](C)[C@@H](CN(C)CC1CCCCC1)OCCCC[C@@H](C)O2
Cc1ccc(S(=O)(=O)Nc2ccc3c(c2)C(=O)N([C@H](C)CO)C[C@H](C)[C@H](CN(C)C(=O)NC(C)C)OCCCC[C@@H](C)O3)cc1
C[C@H](CO)N1C[C@H](C)[C@@H](CN(C)C(=O)Nc2cccc3ccccc23)OCCCC[C@H](C)Oc2ccc(N(C)C)cc2C1=O
Cc1ccc(S(=O)(=O)Nc2ccc3c(c2)C(=O)N([C@H](C)CO)C[C@@H](C)[C@@H](CN(C)C(=O)NC(C)C)OCCCC[C@H](C)O3)cc1
Cc1noc(C)c1S(=O)(=O)Nc1ccc2c(c1)C(=O)N([C@H](C)CO)C[C@@H](C)[C@@H](CN(C)S(=O)(=O)c1cccs1)OCCCC[C@H](C)O2
C[C@H]1CCCCO[C@H](CN(C)C(=O)Nc2cccc3ccccc23)[C@@H](C)CN([C@@H](C)CO)C(=O)c2cc(N(C)C)ccc2O1

Reference: PubChem BioAssay AID720513 (Broad Institute, 2013)
